A selection: hits, their analogues and other compounds. The true share with any hit is near 12%.
HP1b chromo inh = inhibitors of HP1-beta chromodomain binding to methylated histone tails | P83916 | AlphaScreen HP1-beta / biotin-H3K9me3 peptide binding | Potency, µM (titrated, usually from 114 µM), for inactives: at the highest dose activity change, negative = inhibition, most hits filed as inhibitors | 390,000 compounds, 0.56% hits | AID 540317; also: nearly all actives have a fitted effect of over 70% in size
Target sequence (P83916 whole entry, looked up): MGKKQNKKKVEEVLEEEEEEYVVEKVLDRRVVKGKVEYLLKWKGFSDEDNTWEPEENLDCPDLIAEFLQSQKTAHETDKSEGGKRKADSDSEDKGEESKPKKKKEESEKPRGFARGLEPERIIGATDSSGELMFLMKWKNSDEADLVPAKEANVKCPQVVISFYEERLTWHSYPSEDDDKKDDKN
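AlphaScreen: HP1-beta (50 nM) preformed 30 min with biotin-H3(1-18)K9me3 peptide (50 nM) in PBS pH 7.4, 0.01% Tween-20. Compound added for 30 min at RT, then streptavidin donor/nickel chelate acceptor beads (10 ug/mL) for 30 min.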
L3MBTL1 inh = L3MBTL1 (human) inhibition | Q9Y468 | AlphaScreen L3MBTL1–H3K9me1 peptide binding | Potency, µM (series often up to 57.1 µM), for the others: top-dose activity, negative = inhibition, actives largely listed as inhibitors | 230,000 compounds, 0.66% hits; also: % is scaled to controls: 0 for no effect and ±100 for the full control effect; nearly all actives have a fitted effect of over 60% in size
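L3MBTL1 (50 nM) pre-complexed 30 min with biotinylated H3(1-15)K9me1 peptide (75 nM), then compounds added for 30 min at room temperature; AlphaScreen streptavidin donor/nickel chelate acceptor beads (10 ug/mL final) read after 30 min dark incubation.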
G9a inh = G9a (human) methyltransferase inhibition; Q96KQ7; G9a H3K9 monomethylation, AlphaScreen, 2 h; Potency, µM (titrated, usually from 102 µM), for inactives: at the highest dose activity, negative = inhibition, most hits filed as inhibitors; 350,000 compounds, 8.8% hits; also: % is scaled to controls: 0 for no effect and ±100 for the full control effect; nearly all actives have a fitted effect of over 75% in size
Target sequence (Q96KQ7 913-1193 limits assumed): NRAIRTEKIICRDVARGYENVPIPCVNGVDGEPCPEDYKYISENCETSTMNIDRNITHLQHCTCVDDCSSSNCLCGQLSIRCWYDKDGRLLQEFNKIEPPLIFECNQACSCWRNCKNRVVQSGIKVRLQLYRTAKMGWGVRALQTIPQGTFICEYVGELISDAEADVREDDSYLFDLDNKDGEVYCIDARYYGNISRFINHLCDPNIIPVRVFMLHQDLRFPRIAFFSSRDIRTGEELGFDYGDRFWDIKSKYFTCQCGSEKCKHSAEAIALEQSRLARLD
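G9a (20 nM) preincubated 15 min RT with compounds, then 500 nM biotinylated H3K9 peptide and 20 uM SAM added; 2 h RT reaction. Monomethyl-H3K9 product detected by AlphaScreen with anti-H3K9me1 antibody, streptavidin donor and anti-rabbit IgG acceptor beads.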
BAZ2B block = inhibitors of human BAZ2B bromodomain | 360,000 compounds, 4.4% hits | Potency, µM (doses to about 114 µM), without a hit: top-dose activity change, negative = inhibition, actives largely listed as inhibitors | AlphaScreen BAZ2B-H3K14Ac peptide displacement | Q9UIF8; also: % is scaled to controls: 0 for no effect and ±100 for the full control effect; nearly all actives have a fitted effect of over 60% in size
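AlphaScreen displacement of biotin-H3(5-23)K14Ac peptide (50 nM final) from BAZ2B (50 nM final) in PBS pH 7.4, 0.01% Tween-20; complex preformed 30 min RT, then compounds (top 110 uM) 30 min RT, beads 20 min dark.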
Sfp inh = inhibitors of Bacillus subtilis Sfp phosphopantetheinyl transferase. Q9F4F7. 310,000 compounds, 3.5% hits. Biochemical Sfp PPTase activity, qHTS. Potency, µM, for inactives: largest response in the series, negative = inhibition, hits mostly inhibitors. AID 1490;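 also: the enzyme is Sfp with the accession as filed and its product quenches rhodamine fluorescence; 0% = enzyme reaction without inhibitor and -100% = no enzyme wells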
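Step 1, compound plus 15 nM Sfp-PPTase, 15 min, room temperature. Step 2, add rhodamine-CoA (5 uM) and BHQ-2-YbbR (12.5 uM). Step 3, read 525/598 nm fluorescence at 0 and 30 min.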
JMJD2A Tudor = blocks the human JMJD2A Tudor domain; Potency, µM (series often up to 114 µM), for the others: top-dose activity change, negative = inhibition, hits mostly inhibitors; AID 504339; O75164; AlphaScreen JMJD2A-Tudor / H3K4me3 peptide binding; 390,000 compounds, 4.4% hits; also: % is scaled to controls: 0 for no effect and ±100 for the full control effect; nearly all actives have a fitted effect of over 50% in size
The depositor's hits bear a star; u = inconclusive; x = no result shown; ! = repeats disagree; [ ] = dose if it differs, or a comment. Calls follow the shape of the dose curve; as a rule, active = well fitted curve in the direction sought with a large enough effect; inconclusive = small, poorly fitted or top-dose-only effect, or another doubt; inactive = no such curve, though single readings can be large; an effect the other way counts as inactive or inconclusive. Potency is read from the fitted curve at half-maximal effect.

SMILES	HP1b chromo inh	L3MBTL1 inh	G9a inh	BAZ2B block	Sfp inh	JMJD2A Tudor
COc1ccc(/C=N/NC(=O)CN2CCCCCCC2)c(C)c1C	u	x	8.91µM*	56.2µM*	-1.6%	5.01µM*
COc1ccccc1CCNC(=O)c1nccnc1C(=O)O	14.4%	x	35.5µM*	-25.4%	16.0%	-3.1%
Cc1cc(C2C(C#N)=C(N)Oc3n[nH]c(C)c32)c(C)s1 (stereo unspecified)	16.7%	41.3%	-12.6%[0.501 µM]	u	-18.1%	-12.4%
Cc1ccc(C(C)C)cc1OCC(=O)Nc1ccc(-n2cnnn2)cc1	35.7%	-5.0%	5.7%[0.501 µM]	-7.7%	x	-11.0%
COc1ccccc1CCNC(=O)c1ccc2c(c1)c(C)c(C)n2C	u	x	-33.5%[59 µM]	u	x	u
CSCc1ccc(C(=O)NC(C)c2cnn(-c3ccccn3)c2C)o1 (stereo unspecified)	42.8%	x	35.5µM*	-4.6%	8.4%	2.8%
COc1ccc(C2NN=C(c3c[nH]c4ccccc34)C2O)cc1 (stereo unspecified)	0.0%	x	22.4µM*	u	56.2µM*	u
COCCN=C1Sc2nc3ccc(C)cc3cc2CN1Cc1cccs1	75.1%	18.5%	8.6%	19.8%	22.4µM*	8.1%
Fc1ccc(C(c2nnnn2C2CCCC2)N2CCc3ccccc32)cc1 (stereo unspecified)	7.5%	-1.1%	-4.2%[0.501 µM]	-37.8%	-1.5%	u
CC(=O)c1ccc(N2CCN(c3ccc(S(=O)(=O)NCCN(C)C)cc3[N+](=O)[O-])CC2)cc1	31.7%	x	x	u	7.2%	-7.0%
O=C1CCCN1c1ccc(C(=O)N(Cc2nnc(-c3ccccc3Cl)o2)C2CC2)cc1	29.6%	2.2%	12.6µM*	6.6%	x	-10.3%
CCOC(=O)CN1C(=O)C(Sc2n[nH]c(-c3ccccc3)n2)CCc2ccccc21 (stereo unspecified)	21.4%	x	4.3%	-4.4%	8.5%	-19.8%
CC[C@H](C)[C@H](NC(=O)CNC(=O)[C@H](C)NC(=O)[C@H](C)N)C(=O)NCC(=O)N[C@H](C(=O)N[C@@H](CC(C)C)C(=O)N[C@H](C(=O)N[C@H](C(=O)O)C(C)C)[C@@H](C)O)[C@@H](C)CC	x	x	x	x	3.8%	x
Cc1ccc(C)c(OCCCNC2CCCC2)c1C	u	-10.4%	7.08µM*	u	11.4%	0.794µM*
O=C(CN1CCN(c2cccc(C(F)(F)F)c2)CC1)NCc1ccccc1	21.1%	x	x	-8.5%	3.3%	-15.0%
CC(C)Sc1ccccc1C(=O)Nc1ccc2c(c1)n(C)c(=O)n2C	4.5%	1.1%	6.31µM*	56.2µM*	-7.3%	-1.8%
COc1cc(NC(=O)c2ccc3nsnc3c2)cc(OC)c1OC	-0.1%	x	u	u	11.2%	-24.8%
CCCCCCSc1nnc2c(n1)OC(C)Nc1ccc(Br)cc1-2 (stereo unspecified)	8.2%	x	u	-18.2%	x	-32.2%
c1ccc2cc(-c3cc4ccccn4c3)ccc2c1	-25.1%	x	35.5µM*	u	5.8%	u
OC(CN1CCCCC1)Cn1c2ccccc2c2cc(Br)ccc21 (stereo unspecified)	43.8%	x	-8.9%	-5.4%	-8.5%	-20.4%
O=C(O)C1CC(=O)N(c2ccc3c(c2)OCCO3)C1 (stereo unspecified)	u	x	-26.4%[59 µM]	u	4.4%	3.16µM*
O=C1CC(Sc2nnc(-c3ccccc3O)o2)C(=O)N1c1ccccc1 (stereo unspecified)	4.9%	12.3%	7.94µM*	u	56.2µM*	u
CCCn1c(N)c(C(=O)CN(C)CC(=O)Nc2ccc(C)cc2)c(=O)[nH]c1=O	32.8%	-5.1%	44.7µM*	9.4%	x	22.4µM*
COc1ccccc1CCNC(=O)CCSc1nc(-c2ccco2)cc(C(F)(F)F)n1	42.1%	10.9%	18.9%[59 µM]	11.5%	56.2µM*	-2.9%
COc1ccc(C(C)(C)C)cc1NC(=O)CCc1c(C)noc1C	64.1%	2.3%	0.2%[2.33 µM]	-3.7%	x	-13.4%
SMILES	HP1b chromo inh	L3MBTL1 inh	G9a inh	BAZ2B block	Sfp inh	JMJD2A Tudor
CN(CC(=O)Nc1ccc(N2CCOCC2)cc1)C(=O)c1cn(-c2ccccc2)nc1-c1ccccc1	14.4%	-5.4%	u	-12.2%	x	2.1%
CCCN1CCN(C(=S)Nc2ccc3nc(N4CCN(CC)CC4)cc(C)c3c2)CC1	-7.5%	x	44.7µM*	-19.4%	11.9%	-25.7%
CCCC(c1nnnn1CCOC)N1CCN(c2nc3ccccc3s2)CC1 (stereo unspecified)	-18.9%	6.5%	-18.6%	-1.5%	u	12.6µM*
CN(C1=C(N2CCOCC2)C(=O)c2ccccc2C1=O)c1ccccc1	35.5µM*	25.1µM*	10µM*	10µM*	-7.4%	15.8µM*
Cc1cc(SCC(=O)c2ccc3c(c2)OCO3)nc2ccccc12	54.5%	x	u	8.7%	u	-3.7%
COc1cc(O)c(NC(C)=O)c2nonc12	20.9%	-3.0%	22.4µM*	6.9%	35.5µM*	-35.5%
O=C(NCc1cccnc1)C1CCN(S(=O)(=O)c2cc(Cl)ccc2Cl)CC1	4.9%	x	18.9%	-7.0%	7.3%	-2.8%
Cc1ccc(-c2nnc(Nc3ccc(O)cc3)c3ccccc23)cc1S(=O)(=O)N1CCCCC1	-6.5%	x	-30.2%[59 µM]	-15.0%	x	u
CC(C)Cn1c(-c2ccccc2)nc2ccccc2c1=O	64.2%	2.4%	82.2%[59 µM]	-0.4%[57.1 µM]	14.3%	0.6%
CCN1CCN(c2nc3c(c(=O)n(C)c(=O)n3C)n2Cc2cccc3ccccc23)CC1	17.6%	-11.9%	39.8µM*	-5.2%	14.8%	-4.9%
CN(CCO)c1ccc(C=NNc2ccc([N+](=O)[O-])cc2S(=O)(=O)Nc2ccccc2C(=O)O)cc1	44.7µM*	u	x	x	x	44.7µM*
Cc1ccc(-n2c(Cn3c(C)nc4ccccc43)n[nH]c2=S)cc1	34.0%	-8.0%	10µM*	2.1%	-21.1%	8.91µM*
O=C(NNC(=S)NC(=O)c1cccs1)c1ccc(O)cc1	49.8%	x	39.8µM*	0.4%	12.8%	-22.4%
Cc1ccccc1OCC(O)CO (stereo unspecified)	x	x	-14.6%[2.33 µM]	x	37.8%	x
CCN(Cc1nc2ccccc2c(=O)[nH]1)C(=O)c1cccc(OCc2c(C)noc2C)c1	23.0%	-2.4%	0.7%	6.9%	x	-9.6%
COc1ccccc1CNC(=O)COC(=O)/C=C/c1ccc(OC(F)F)c(OC)c1	35.7%	11.0%	2.8%[0.501 µM]	1.5%	x	-14.4%
CC(=O)OCC(=O)[C@]1(O)C(C)CC2C3CCC4=CC(=O)C=C[C@@]4(C)[C@]3(F)C(O)C[C@@]21C (stereo partly specified)	x	x	1.5%[2.33 µM]	x	10.8%	x
